In PubChem BioAssay AID1159580 (chemical genetic matrix, 2015):
Among all 5,500 compounds or so, about 2,000 (36%) were called active. Inconclusive results (about 18%) are left out. Rule as the data show it: active = normalized growth mostly below about 0.91 (no sharp cut-off); inconclusive = no clear call, values can overlap the other calls; inactive = mostly above about 0.92. Some of the results follow.

Experiment: chemical genetic growth profiling, strain panel (AID 1159580);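 also: tested at 20 µM; growth read once vehicle control cultures reached saturation at 30 °C; 1 = growth at the plate median or of vehicle wells; lower values mean less growth of the strain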
Settings: S. cerevisiae deletion strains, growth OD

Measured: normalized growth

O=C(Cc1cccs1)NC1C(=O)N2C(C(=O)[O-])=C(C[n+]3ccccc3)CSC12 (stereo unspecified)
inactive: locus YAL013W, strain DEP1, stronger effect = lower value 1.01 | locus YAL021C, strain ccr4, stronger effect = lower value 0.966 | locus YAL026C, strain drs2, stronger effect = lower value 0.989 | locus YAL030W, strain snc1, stronger effect = lower value 0.994 | locus YBL061C, strain skt5, stronger effect = lower value 0.995 | locus YBR009C, strain hhf1, stronger effect = lower value 0.981 | locus YBR021W, strain FUR4, stronger effect = lower value 1 | locus YBR023C, strain chs3, stronger effect = lower value 0.993 | locus YBR171W, strain sec66, stronger effect = lower value 0.975 | locus YBR229C, strain ROT2, stronger effect = lower value 0.99 | locus YBR231C, strain swc5, stronger effect = lower value 0.985 | locus YBR279W, strain paf1, stronger effect = lower value 0.996 | locus YCL011C, strain gbp2, stronger effect = lower value 0.997 | locus YCL016C, strain dcc1, stronger effect = lower value 0.991 | locus YCL029C, strain bik1, stronger effect = lower value 1 | locus YCL069W, strain vba3, stronger effect = lower value 0.991 | locus YCR088W, strain abp1, stronger effect = lower value 0.982 | locus YDL005C, strain med2, stronger effect = lower value 0.968 | locus YDL035C, strain GPR1, stronger effect = lower value 0.998 | locus YDL040C, strain nat1, stronger effect = lower value 0.983 | locus YDL074C, strain BRE1, stronger effect = lower value 1.01 | locus YDL101C, strain DUN1, stronger effect = lower value 1.02 | locus YDL134C, strain PPH21, stronger effect = lower value 1 | locus YDL185W, strain tfp1, stronger effect = lower value 0.991 | locus YDL192W, strain arf1, stronger effect = lower value 0.992 | locus YDR001C, strain nth1, stronger effect = lower value 0.996 | locus YDR069C, strain doa4, stronger effect = lower value 0.964 | locus YDR101C, strain arx1, stronger effect = lower value 1.01 | locus YDR137W, strain rgp1, stronger effect = lower value 0.988 | locus YDR159W, strain sac3, stronger effect = lower value 0.962 | locus YDR162C, strain NBP2, stronger effect = lower value 1.01 | locus YDR195W, strain ref2 1.01 | locus YDR297W, strain sur2, stronger effect = lower value 0.989 | locus YDR318W, strain mcm21, stronger effect = lower value 0.998 | locus YDR334W, strain swr1, stronger effect = lower value 0.993 | locus YDR335W, strain msn5, stronger effect = lower value 0.996 | locus YDR388W, stronger effect = lower value 0.99 | locus YDR392W, strain spt3, stronger effect = lower value 0.994 | locus YDR502C, strain sam2, stronger effect = lower value 0.985 | locus YEL003W, strain gim4, stronger effect = lower value 0.969 | locus YEL037C, strain rad23, stronger effect = lower value 1 | locus YEL061C, strain CIN8 (second series), stronger effect = lower value 1 | locus YEL061C, strain CIN8, stronger effect = lower value 1.01 | locus YER015W, strain faa2, stronger effect = lower value 0.983 | locus YER016W, strain bim1, stronger effect = lower value 0.983 | locus YER110C, stronger effect = lower value 0.992 | locus YER111C, strain swi4, stronger effect = lower value 0.96 | locus YER155C, strain BEM2 (second series), stronger effect = lower value 0.987 | locus YER155C, strain BEM2, stronger effect = lower value 1 | locus YER167W, strain BCK2, stronger effect = lower value 0.991 | locus YFR010W, strain ubp6, stronger effect = lower value 0.986 | locus YGL078C, strain dbp3, stronger effect = lower value 0.99 | locus YGL086W, strain mad1, stronger effect = lower value 0.999 | locus YGL167C, strain pmr1, stronger effect = lower value 0.985 | locus YGL173C, strain kem1, stronger effect = lower value 0.982 | locus YGL227W, strain vid30, stronger effect = lower value 0.979 | locus YGL240W, strain doc1, stronger effect = lower value 0.956 | locus YGL248W, strain PDE1, stronger effect = lower value 1.02 | locus YGL253W, strain hxk2, stronger effect = lower value 0.999 | locus YGR135W, strain pre9, stronger effect = lower value 0.978 | locus YGR252W, strain gcn5, stronger effect = lower value 0.941 | locus YHR013C, strain ard1, stronger effect = lower value 0.981 | locus YHR027C, strain rpn1, stronger effect = lower value 0.991 | locus YHR030C, strain SLT2, stronger effect = lower value 1.01 | locus YHR079C, strain IRE1 (second series), stronger effect = lower value 0.996 | locus YHR094C, strain hxt1, stronger effect = lower value 0.998 | locus YHR129C, strain ARP1, stronger effect = lower value 1.01 | locus YHR142W, strain chs7, stronger effect = lower value 0.963 | locus YHR200W, strain rpn10, stronger effect = lower value 0.994 | locus YIL066C, strain RNR3, stronger effect = lower value 1.02 | locus YIL073C, strain SPO22, stronger effect = lower value 1.09 | locus YIL125W, strain kgd1, stronger effect = lower value 0.999 | locus YIR030C, strain dcg1, stronger effect = lower value 1.01 | locus YJL092W, strain hpr5, stronger effect = lower value 0.986 | locus YJL095W, strain BCK1 (second series), stronger effect = lower value 0.961 | locus YJL095W, strain BCK1, stronger effect = lower value 1.03 | locus YJL115W, strain asf1, stronger effect = lower value 0.981 | locus YJL129C, strain trk1, stronger effect = lower value 0.99 | locus YJL134W, strain LCB3, stronger effect = lower value 1 | locus YJL154C, strain vps35, stronger effect = lower value 0.983 | locus YJL164C, strain tpk1, stronger effect = lower value 0.985 | locus YJL166W, strain qcr8, stronger effect = lower value 0.979 | locus YJL168C, strain set2, stronger effect = lower value 0.994 | locus YJL187C, strain SWE1 (second series), stronger effect = lower value 1.01 | locus YJL187C, strain SWE1, stronger effect = lower value 0.978 | locus YJR043C, strain POL32, stronger effect = lower value 1.01
